Laboratory results: PubChem BioAssay AID430 (Sanford-Burnham Center for Chemical Genomics, 2006)
Values joined by “and” are separate entries in the source; they are usually repeats but may differ in a detail not shown here. Identical values can stand only once. The campaign covered roughly 63,000 compounds. About 1,100 (1.7%) were called active. This is one part of a sample in which actives are shown more often than they occur. Cut-off read from the data, not from the text of the source: active = cytotoxicity above about 50%; inactive = the rest. Entries with a potency or affinity are not part of this list. Some compounds were tested as several samples or in several runs, with calls that do not always agree.

assay: cytotoxicity in HPDE-C7 cells, cell-based, fluorescence, HTS (AID 430); settings: HPDE-C7 pancreatic duct cells viability, at 10 µM, stronger effect = higher value;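 note: cells exposed to compound for 48 hours before viability readout; 0% = vehicle and 100% = reference cytotoxic drug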

Row | Compound | cytotoxicity
1 | Cc1nc2ccc(Cl)cn2c1P(=S)(N1CCOCC1)N1CCOCC1 | -4.2% (inactive)
2 | NC(=O)C1(N2CCCCC2)CCN(Cc2ccccc2)CC1 | -8.8% (inactive)
3 | O=c1[nH]c(=O)n(Cc2ccccc2)c(O)c1C=NCCN1CCNCC1 | -11.2% (inactive)
4 | CCCCn1c(=O)c(C(=O)Nc2nc3ccccc3[nH]2)c(O)c2ccccc21 | 15.2% (inactive)
5 | c1ccc2c(c1)[nH]c1cnccc12 | 72.4% (active)
6 | COCCOC(=O)c1c(N)n(Cc2ccco2)c2nc3ccccc3nc12 | 17.4% (inactive)
7 | C=CCn1c(O)c(C(C)=NCc2cccnc2)c(=O)[nH]c1=O | 8.9% (inactive)
8 | CCC(=NCc1ccc2c(c1)OCO2)c1c(O)n(C2CCCCC2)c(=O)[nH]c1=O | 64.4% (active)
9 | O=c1c2ccccc2nc(-c2cccs2)n1-c1cnccn1 | 2.1% (inactive)
10 | CCCCc1ccc2[nH]cc(CCN)c2c1 | 62.3% (active)
11 | CCCCCCn1c(O)c(C=Nc2c(C)n(C)n(-c3ccccc3)c2=O)c(=O)[nH]c1=O | 5.3% (inactive)
12 | CCCCn1c(=O)c(C(=O)Nc2cnccn2)c(O)c2ccccc21 | 60.1% (active)
13 | CCCCCCn1c(=O)c(C(=O)Nc2c(C)n(C)n(-c3ccccc3)c2=O)c(O)c2ccccc21 | 51.8% (active)
14 | CC(CCc1ccccc1)NC(C)C(O)c1ccc(O)cc1 (stereo not given) | 8.9% (inactive)
15 | O=C(c1ccc(CS(=O)(=O)c2ccccc2)o1)N1CCC2(CC1)OCCO2 | -2.7% (inactive)
16 | CC(=O)C1=C(C)OC(N)=C(C(=O)OC(C)C)C12C(=O)Nc1ccccc12 (stereo not given) | -8.9% (inactive)
17 | Cc1nc2ccccc2c(=O)n1-c1cccc(O)c1 | 3.6% (inactive)
18 | Cc1cccc(OC(=O)N2CCOCC2)c1 | -0.2% (inactive)
19 | COc1ccc(C2SCC(=O)Nc3c2c(=O)[nH]n3C2CCCCC2)cc1 (stereo not given) | -0.7% (inactive)
20 | COc1cc(OC)cc(-n2nc(C(=O)N3CCC4(CC3)OCCO4)c3ccccc3c2=O)c1 | -1.5% (inactive)
21 | O=C(Nc1cccnc1)c1c(O)c2c(n(Cc3ccccc3)c1=O)CCCC2 | 1% (inactive)
22 | CN(C)CP(=O)(Nc1ccccc1)N(C)C (stereo not given) | -14.4% (inactive)
23 | COc1ccc(C2NCc3ccc4c(c3-n3cccc32)OCO4)cc1O (stereo not given) | 63.9% (active)
24 | CCCCn1c(N)c(C(=O)NCCN2CCOCC2)c2nc3ccccc3nc21 | 1.4% (inactive)
25 | NCCCP(=O)(O)CCc1ccccc1 | -5.8% (inactive)
26 | Nc1c(C(=O)NCCN2CCOCC2)c2nc3ccccc3nc2n1Cc1ccco1 | 5.7% (inactive)
27 | COc1ccc(C2SCC(=O)Nc3c2c(=O)[nH]n3C2CCCCCC2)cc1 (stereo not given) | 90.9% (active)

Row | Compound | cytotoxicity
28 | CCC(=NCc1cccnc1)c1c(O)n(C2CCCCC2)c(=O)[nH]c1=O | -32.8% (inactive)
29 | O=C(C(Cc1ccccc1)NS(=O)(=O)c1cccc2nsnc12)N1CCC2(CC1)OCCO2 (stereo not given) | -4.1% (inactive)
30 | CCOC(=O)c1c(N)n(CCN2CCCCC2)c2nc3ccccc3nc12 | 9.2% (inactive)
31 | COc1ccc(Cn2c(N)c(C(=O)NCc3ccco3)c3nc4ccccc4nc32)cc1 | 69.5% (active)
32 | N#Cc1ccc(N2CCNCC2)c(F)c1 | 8.7% (inactive)
33 | CCCCCn1c(N)c(C(=O)NCCN2CCOCC2)c2nc3ccccc3nc21 | 10.6% (inactive)
34 | O=C1NC(=O)C2(Cc3c(nc4ccccn4c3=O)N3CCCCCC32)C(=O)N1Cc1ccccc1 (stereo not given) | 48.1% (inactive)
35 | CCOc1ccc(C2SCC(=O)Nc3c2c(=O)[nH]n3C2CCCCCC2)cc1 (stereo not given) | -18.2% (inactive)
36 | O=c1c(C=NCCN2CCNCC2)c(O)n(C2CCCCC2)c(=O)n1C1CCCCC1 | 62.8% (active)
37 | COc1ccc(C(=O)C(C)(C)NO)cc1 | -9.5% (inactive)
38 | O=C1CN=C(c2ccccc2)c2oc3ccc(Br)cc3c2N1 | -10.4% (inactive)
39 | O=c1[nH]c(=O)n(C2CCCCCC2)c(O)c1C=NCCCN1CCOCC1 | 2.2% (inactive)
40 | CCCCCCn1c(N)c(C(=O)NCCN2CCOCC2)c2nc3ccccc3nc21 | 72.1% (active)
41 | NCCc1c[nH]c2ccc(F)cc12 | -7.7% (inactive)
42 | O=C(CN1C(=O)CN=C(c2ccccc2Cl)c2cc(Cl)ccc21)NCc1ccco1 | 2.5% (inactive)
43 | O=C(O)C(O)(c1ccccc1)C1CCCC1 (stereo not given) | 13.6% (inactive)
44 | CCOc1ccccc1C1SCC(=O)Nc2c1c(=O)[nH]n2C(CC)CC (stereo not given) | -4% (inactive)
45 | COc1ccc2[nH]cc(CCN(C)C)c2c1 | -6% (inactive)
46 | CCc1nc2ccccc2c(=O)n1-c1cccc(OC)c1 | 18.7% (inactive)
47 | COc1cccc(OC)c1C1=NCC(=O)Nc2c1oc1ccc(Br)cc21 | 72.5% (active)
48 | O=c1[nH]c(=O)n(CCc2ccc(F)cc2)c(O)c1C=NCCCn1ccnc1 | -19.6% (inactive)
49 | O=c1cccc2n1CC1CC2CN(Cc2ccc3c(c2)OCO3)C1 (stereo not given) | -17.1% (inactive)
50 | O=C(c1cc(-c2cccnc2)nc2ccc(Cl)cc12)N1CCC2(CC1)OCCO2 | 4.7% (inactive)
51 | c1cc2n(c1)-c1c(ccc3c1OCO3)CNC2c1ccc2c(c1)OCO2 (stereo not given) | 29.3% (inactive)
52 | CNCC(O)c1ccc(O)cc1 (stereo not given) | 50.6% (active)
53 | CCCCCn1c(=O)c(C(=O)Nc2ccncc2)c(O)c2ccccc21 | 68.6% (active)
54 | O=c1[nH]c(=O)n(CCC2=CCCCC2)c(O)c1C=NCCCn1ccnc1 | -30.8% (inactive)

Row | Compound | cytotoxicity
55 | CC12CCCCC1N(O)CN2O (stereo not given) | -2.3% (inactive)
56 | CCC(=Nc1ccccc1NC(C)=O)c1c(O)n(C)c(=O)n(C)c1=O | 41.8% (inactive)
57 | Cc1ccc(-c2nc(CS(=O)CC(=O)N3CCC4(CC3)OCCO4)c(C)o2)cc1 (stereo not given) | 1.6% (inactive)
58 | CSc1ccc(CNC2CN3CCC2CC3)cc1 (stereo not given) | -5.8% (inactive)
59 | CCCCn1c(=O)c(C(=O)Nc2ccccc2S(N)(=O)=O)c(O)c2ccccc21 | -2.2% (inactive)
60 | COc1ccc(CC2c3cc(OC)c(OC)cc3CCN2C)cc1OC (stereo not given) | 3.5% (inactive)
61 | CCn1nc(-c2cccs2)nc2c(=O)n(C)c(=O)nc1-2 | 114% (active)
62 | Cc1cccc(-c2nc3ccccc3c(=O)n2-n2cccc2)c1 | 19.1% (inactive)
63 | CC1(C)C(C(=O)NCc2ccco2)C1(C)C | -21.5% (inactive)
64 | CCCCn1c(O)c(C(CC)=NCc2ccc3c(c2)OCO3)c(=O)[nH]c1=O | 10% (inactive)
65 | CCCCc1nc(N2CCNCC2)c(C#N)c2c1CSC(C)(C)C2 | 52.3% (active)
66 | COc1cc(OC)c(OC)cc1CNC(C)C(O)c1ccccc1 (stereo not given) | 2.2% (inactive)
67 | Cc1cccc(N2CCc3c2nc2ccccc2c3N)c1 | 24.2% (inactive) and 50.1% (active)
68 | CCn1nc(-c2ccccc2)nc2c(=O)n(C)c(=O)nc1-2 | 119% (active)
69 | COC(=O)c1cc2c(s1)=NC=NP=2(N1CCOCC1)N1CCOCC1 | -14.1% (inactive)
70 | COc1ccc2nc(NC(=O)CCc3nc(C4=CCN(C)CC4)no3)sc2c1 | -12.4% (inactive)
71 | Cc1cc(NC(=O)COC(=O)c2c(C)nn(Cc3ccccc3Cl)c2Cl)no1 | 3.7% (inactive)
72 | C=CCN1C(=O)C2(C(C(=O)OCC)=C(N)Oc3ccccc32)c2c1c1ccccc1oc2=O (stereo not given) | 5.2% (inactive)
73 | CCc1nc(N2CCNCC2)c(C#N)c2c1CSC(C)(C)C2 | 37.6% (inactive)
74 | O=C(COc1ccccc1)N1CCN(C/C=C/c2ccccc2)CC1 | 1.6% (inactive)
75 | Cc1nnc2ccc(N3CCN(C)CC3)nn12 | -0.1% (inactive)
76 | c1ccc2c3c([nH]c2c1)CNCC3 | -4.7% (inactive)
77 | CCCCCCn1c(=O)c(C(=O)Nc2ccncc2)c(O)c2ccccc21 | 37.2% (inactive)
78 | CC(C)=CCC12CN3CCN(CC(C3)C1=O)C2 | -7.6% (inactive)
79 | COCCOC(=O)c1c(N)n(Cc2ccc(OC)cc2)c2nc3ccccc3nc12 | -32.4% (inactive)
80 | C[C@@]1(CO)[C@H](O)CC[C@@]2(C)[C@H]1CC[C@H]1C[C@@H]3C[C@@]12CC[C@]3(O)CO | 82.5% (active)
81 | COc1ccc2c(c1)CC1(CN2C)C(=O)NC(=O)N(c2ccc(C)cc2)C1=O (stereo not given) | 5.9% (inactive)

Row | Compound | cytotoxicity
82 | COc1ccc(CCNC(=O)c2c(N)n(CCN3CCOCC3)c3nc4ccccc4nc23)cc1 | 62.9% (active)
83 | Nc1c(C(=O)NCc2ccco2)c2nc3ccccc3nc2n1Cc1ccc(F)cc1 | 80.9% (active)
84 | Cc1nc2c(c(C)nn2-c2ccccc2)c(C)c1CCC(=O)N1CCC2(CC1)OCCO2 | -12.1% (inactive)
85 | O=C(Nc1ccncc1)c1c(O)c2ccccc2n(Cc2ccccc2)c1=O | -2.4% (inactive)
86 | CCCCN1C(=O)NC(=O)C2(Cc3c(nc4c(C)cccn4c3=O)N3CCc4ccccc4C32)C1=O (stereo not given) | 13.9% (inactive)
87 | COc1ccc(C2NCc3ccc4c(c3-n3cccc32)OCO4)cc1OC (stereo not given) | -0.1% (inactive)
88 | OCCNc1c2c(nc3ccccc13)CCCC2 | -2.4% (inactive)
89 | Cn1c(O)c(/C=N/c2ccccn2)c(=O)n(C)c1=O | -18.2% (inactive)
90 | CC(=NCc1cccnc1)c1c(O)n(Cc2ccccc2)c(=O)[nH]c1=O | -13.3% (inactive)
91 | C=Cn1ccnc1P(=S)(c1ccn(C)c1)c1nccn1C=C | 7.8% (inactive)
92 | Cn1c2ccccc2c2c(C(=O)N3CCC4(CC3)OCCO4)cn(C3CCCCC3)c(=O)c21 | -1.3% (inactive)
93 | COc1ccc(Cn2c(N)c(C(=O)NCc3ccco3)c3nc4ccccc4nc32)cc1OC | 2.8% (inactive)
94 | CCCCNC(=O)c1c(N)n(CCCOC)c2nc3ccccc3nc12 | 24.4% (inactive)
95 | CCCCCn1c(=O)c(C(=O)NCc2ccncc2)c(O)c2ccccc21 | 60.6% (active)
96 | CCCCOc1ccc(CN2CCN(CCO)CC2)cc1 | 23.7% (inactive)
97 | CC(=NCCCN1CCOCC1)c1c(O)[nH]c(=O)[nH]c1=O | 3.3% (inactive)
98 | CCCCc1nc2ccccc2c(=O)n1-c1ccc(O)cc1 | -5.1% (inactive)
99 | CCCCCn1c(=O)c(C(=O)NCc2ccccn2)c(O)c2ccccc21 | 2.6% (inactive)
100 | CNCC(O)c1cccc(OC(=O)c2ccccc2C)c1 (stereo not given) | -3.3% (inactive)
101 | O=C(Cn1ncc2ccccc21)N1CCC2(CC1)OCCO2 | -19.4% (inactive)
102 | C=CCN1C(=O)CSc2ccc(C(=O)N3CCC4(CC3)OCCO4)cc21 | -17.9% (inactive)
103 | CCOC(=O)c1cc2c(cn1)[nH]c1ccccc12 | 30.4% (inactive)
104 | O=C(Cc1ccccc1)OCCN1CCCCC1 | 0.7% (inactive)
105 | Fc1ccc2c(c1)nnn2C1CCN(Cc2nnnn2C2CCCCC2)CC1 | -8% (inactive)
